DAX1 inh-1: inhibits human nuclear receptor DAX1; HEK293 Gal4-DAX1 luciferase reporter, luminescence; inhibition, % at 6.75 µM; 0.99% of 340,000 active; P51843;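 active = inhibition above the mean over all tested compounds plus 3 SD, cut at about 4.2% in these data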;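 note: inhibition shows as a rise in luminescence from relieved DAX1 repression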
Target sequence (P51843 207-470 limits assumed): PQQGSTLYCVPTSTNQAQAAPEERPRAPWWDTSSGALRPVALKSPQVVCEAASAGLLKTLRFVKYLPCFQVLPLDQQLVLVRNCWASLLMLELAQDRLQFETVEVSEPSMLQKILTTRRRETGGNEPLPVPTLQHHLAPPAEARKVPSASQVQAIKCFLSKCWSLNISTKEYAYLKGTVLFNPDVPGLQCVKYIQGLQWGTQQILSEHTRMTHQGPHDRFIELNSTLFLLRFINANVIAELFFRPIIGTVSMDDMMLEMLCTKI
hgDAF12 agonist: activates the H. glycines DAF-12 receptor ligand-binding domain. 1.8% of 370,000 active. HEK293 GAL4-hgDAF12 UAS-luciferase reporter, agonist luminescence; normalized to butyrate control. activation, % at 6.8 µM;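 active = activation above a cutoff set at the mean of all screened compounds plus 3 SD, cut at about 10% in these data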
hcDAF12 agonist: H. contortus DAF-12 activation, primary screen; HEK293 hcDAF-12 lit1-tk-luc reporter, luminescence; 0% DMSO, 100% Δ7-dafachronic acid; activation, % at 6.8 µM; AID 652067; 1.4% of 370,000 active;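 active = activation above the mean of all tested compounds plus 3 SD, cut at about 5.5% in these data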
GAA850 FXN act: activators of GAA850 frataxin (FXN) promoter; HEK293 lucGAA850 FXN promoter luciferase reporter, 24 h; percent of 10 µM SAHA response; activation, % at 6 µM; 0.56% of 360,000 active;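 active = activation above the average of all compounds screened plus 3 SD, cutoff fixed separately per campaign, cut at about 7.5% in these data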
DAX1 inh-2: blocks DAX1 repression of SF-1 activated StAR promoter | HEK293T StAR-luciferase reporter, SF-1/DAX-1 repression relief | inhibition, % at 6.8 µM | 1.1% of 370,000 active | AID 652010;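 active = inhibition above the mean over all tested compounds plus 3 SD, cut at about 3.6% in these data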;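 note: higher inhibition means more luminescence from relief of DAX-1 repression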
ssDAF-12 act: activators of S. stercoralis DAF-12 nuclear receptor; 1% of 370,000 active; activation, % at 6.8 µM; HEK293 ssDAF-12/GRIP1 lit1-tk-luc reporter, luminescence; % of 3 µM dafachronic acid response;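 active = activation above the mean over all tested compounds plus 3 SD, cut at about 0.9% in these data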
Of the large screens only hits and unclear results are named; the others gave an inactive call. In the library only some 4.5% were active in any assay of this set; here they are far more common.

C[C@@H]1CN(C(=O)c2cc(COc3cccc(C(F)(F)F)c3)on2)C[C@H](C)O1	hgDAF12 agonist 11.1
O=C(O)c1cccc(NC(=O)c2ccc(Cl)c(S(=O)(=O)N3CCCCCC3)c2)c1	hgDAF12 agonist 11
COC(=O)c1ccccc1NC(=O)COc1ccccc1[N+](=O)[O-]	none
C(=C\c1ccccc1)/CSc1nc2ncccc2[nH]1	DAX1 inh-1 4.5
CCCS(=O)(=O)NC(=O)C1(C)CCN(C(=O)c2snnc2C)C1 (stereo unspecified)	none (no result: DAX1 inh-1)
COc1ccccc1C(=O)NNC(=O)c1ccncc1	none
COc1ccc(N2C(=O)C3CCCN3C2c2ccccc2F)cc1 (stereo unspecified)	DAX1 inh-1 4.9
Cc1cccc2nc(=S)n(C(=O)c3ccco3)n12	DAX1 inh-1 4.6, hgDAF12 agonist 13
CC(C)(CCl)C(=O)Nc1ccc(C(F)(F)F)cc1	ssDAF-12 act 1.1
O=C1NC[C@@H](CCCCN2C[C@H](Cc3ccc(O)cc3)N(CCC3CCCCC3)C(=O)C2=O)N(CC2CCCCC2)C1=O	none (no result: DAX1 inh-1, GAA850 FXN act)
O=C(Nc1nc(-c2ccccc2)c(C(=O)c2ccccc2)s1)c1ccc(S(=O)(=O)N2CCCCC2)cc1	hcDAF12 agonist 6.5
CCCCn1c(N)c(N(CC)C(=O)C(c2ccccc2)c2ccccc2)c(=O)[nH]c1=O	DAX1 inh-1 4.9
COc1ccc(CCNC(=O)C/C(C)=N/NC(=O)C23CC4CC(CC(C4)C2)C3)cc1OC	ssDAF-12 act 0.9
Cn1c(SCC(=O)NCCc2ccccc2)ncc(C(=O)Nc2ccc(F)cc2)c1=O	ssDAF-12 act 0.9
O=C(c1ccco1)n1c(=S)nc2ccccn21	hgDAF12 agonist 12
CCOC(=O)CC[C@H]1CC[C@]2(CCCN(C(=O)c3ccccc3)C2)O1	none (no result: DAX1 inh-1, GAA850 FXN act)
CS(=O)(=O)Nc1ccc(C2=NN(S(C)(=O)=O)C(c3ccc4c(c3)OCO4)C2)cc1 (stereo unspecified)	hgDAF12 agonist 11
Cc1cc(NC(=O)c2ccc(Br)cc2)nc(C)n1	none
COc1ccc(-c2cc(=O)oc3cc(OCC(=O)NCc4ccccn4)ccc23)cc1	DAX1 inh-1 5.7
COc1cc(-c2cc3nc4ccccc4n3c(N)c2C#N)cc(OC)c1OC	none
Clc1ccc(OCc2cn3cccnc3n2)c2ncccc12	none
Cc1cc(C(=O)NNc2ccccc2F)no1	DAX1 inh-1 7.2
CCc1ccc(N2CN=c3s/c(=C\c4ccccc4)c(=O)n3C2)cc1	DAX1 inh-1 5.3
Cc1cc(-c2nc3ncccc3o2)ccc1NC(=O)CC(C)C	DAX1 inh-2 3.9
C#CCN1CC(N(C)CCOC(=O)c2occ3ccccc23)CS1(=O)=O (stereo unspecified)	none (no result: DAX1 inh-1, GAA850 FXN act)
O=C(CN1CCOc2ccccc21)NC1CC1	hcDAF12 agonist 6.5, ssDAF-12 act 2.1
COc1ccc(NC(=O)Nc2cc(C)nn2-c2ccccc2)cc1	none (no result: DAX1 inh-1, GAA850 FXN act)
COc1ccc(CNC(=O)CSc2nnc3c(n2)[nH]c2ccc(OC)cc23)cc1	none
COC(=O)[C@]12C[C@H](CC(=O)N3CCN(C(=O)c4ccco4)CC3)C(=O)N(CCC3=CCCCC3)C1=C[C@H](C(C)C)O[C@@H]2C1CC1	none (no result: DAX1 inh-1, GAA850 FXN act)
COc1ccc(NC(=S)NNC(=O)c2cccs2)cc1	none
CCOC(=O)NC1(NCC(C)C)Oc2ccccc2O1	DAX1 inh-1 4.4
OC(c1cccc(Cl)c1)c1nc(-c2ccc3c(c2)OCO3)cs1 (stereo unspecified)	none (no result: DAX1 inh-1)
CN(C)c1ccc(P(=O)(OCc2ccccc2)C(O)c2ccccc2)cc1 (stereo unspecified)	DAX1 inh-1 4.3
[O-]c1c[n+](-c2ccc(-[n+]3cc([O-])on3)cc2)no1	none
COC(=O)[C@]1(CNC(=O)C(C)(C)C)CC(=O)N(C)[C@@H]1c1ccccc1	none (no result: DAX1 inh-1, GAA850 FXN act)
CN(C)CCCNc1nc2cc(-c3ccc4c(ccn4C)c3)sc2c(=O)n1C	hgDAF12 agonist 11.8 (no result: DAX1 inh-1)
O=C(CSc1nc2ccccc2c(=O)[nH]1)c1cccs1	none
COc1ccc2nc(SCC(=O)NC3CCCC3)c(C)cc2c1	none
CCCCN(C(=O)CSc1cc(C)c2ccc(OC)cc2n1)c1c(N)n(Cc2ccccc2)c(=O)[nH]c1=O	ssDAF-12 act 4.8
COc1cc([N+](=O)[O-])ccc1NC(=O)COC(=O)c1n[nH]c2ccccc12	hcDAF12 agonist 6.3
O=S1(=O)c2ccccc2-c2c(nnn2CC2CCCCC2)CN1C1CC1	none (no result: DAX1 inh-1, GAA850 FXN act)
COc1cccc2c1OCC(C(=O)OCc1cccnc1)=C2	none
CCN(CC)CCN1C(=O)C(O)=C(C(C)=O)C1c1ccccc1[N+](=O)[O-] (stereo unspecified)	hcDAF12 agonist 6.3, ssDAF-12 act 1.4
O=C(NCc1ccccc1)c1cccc(COc2cc(Cl)ccc2Cl)c1	hgDAF12 agonist 11
CCOc1ccc(CN(CCO)CCO)cc1C(=O)OC	none
CC(C)COc1ccc(-c2csc(N3CCC(C(N)=O)CC3)n2)cc1	none (no result: DAX1 inh-1, GAA850 FXN act, DAX1 inh-2)
O=C(/C=C/c1ccc(OC2CSC2)cc1)c1ccc(Cl)cc1	hcDAF12 agonist 5.6
[O-]C(=C(C(=S)Nc1cccc2ccccc12)[n+]1ccccc1)c1ccc2c(c1)OCCO2	none (no result: hgDAF12 agonist, hcDAF12 agonist, DAX1 inh-2, ssDAF-12 act)
Cc1ccc(NC(=O)[C@@H]2CC(=O)O[C@@H]2c2ccccc2)cc1C	none (no result: DAX1 inh-1, GAA850 FXN act)
COC(=O)[C@]12C[C@H](CC(=O)NCCC(C)C)C(=O)N(Cc3cccc4ccccc34)C1=C[C@H](C(C)C)O[C@@H]2C1CC1	none (no result: DAX1 inh-1, GAA850 FXN act)
c1ccc2oc(C3=NNC(=NC4CC4)SC3)cc2c1	hcDAF12 agonist 6.8
N#CCC(=O)N1CCN(C=O)CC1	DAX1 inh-1 4.7
CN(C)c1nc(-c2ccccc2)ns1	none
O=C(NCCN1CCC(n2c(=O)[nH]c3ccccc32)CC1)c1ccc(F)cc1Cl	none (no result: DAX1 inh-1, GAA850 FXN act)
C=CCN(CC#Cc1ccccc1)Cc1ccc(OC)cc1	none (no result: DAX1 inh-1, GAA850 FXN act)
COC(=O)C1CN(Cc2cn(CCC3OCCO3)nn2)CCS(=O)(=O)N1Cc1ccc(F)cc1 (stereo unspecified)	none (no result: DAX1 inh-1, GAA850 FXN act)
O=C(CNc1nnnn1-c1ccccc1)N1CCCC1	none (no result: DAX1 inh-1, GAA850 FXN act)
O=C(Cn1nnc(-c2ccc(N3CCOCC3)cc2)n1)c1ccc(F)cc1	none (no result: DAX1 inh-1, GAA850 FXN act)
O=C(CN1C(=O)NC2(CCCCC2)C1=O)NCc1ccc2c(c1)OCO2	DAX1 inh-1 7.2
COc1ccc(NC(=O)c2cc(C3CCCCN3S(=O)(=O)Cc3ccccc3)on2)cn1 (stereo unspecified)	hgDAF12 agonist 11.2 (no result: DAX1 inh-1)
CC(=O)Nc1ccc(N/C=C/C(=O)c2ccccc2)cc1	none
CNC(=S)N/N=C/c1ccc(N(C)C)cc1	hgDAF12 agonist 11
CCn1c(COc2ccc(Cl)cc2)nnc1SC1CCc2ccccc2C1=O (stereo unspecified)	ssDAF-12 act 1.5
Cc1cccc(OCc2nc(-c3nonc3N)no2)c1C	hgDAF12 agonist 11
